From PubChem BioAssay (NCI)
Compounds without any hit were thinned out: in the full panel of roughly 83,000, 20% have a hit.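 Single-concentration screen, 48 h exposure, 96-well plates. Endpoint: percent growth. Below 10 = active.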 Values without a mark were called inactive. Activity calls are given as the source filed them.

Columns and labels:
Test in all cases: NCI-60 one-dose screen, 48 h (100 = growth as untreated, 0 = no growth, -100 = all killed)
Details in all cases: 10 µM
[1] = system: K-562 leukemia
[2] = system: MALME-3M melanoma
[3] = system: MDA-MB-231 breast
[4] = system: RXF 393 renal
[5] = system: SF-268 CNS
[6] = system: SF-295 CNS
[7] = system: SF-539 CNS
[8] = system: UACC-257 melanoma
[9] = system: M14 melanoma
[10] = system: HCT-15 colon

SMILES | growth [1] | growth [2] | growth [3] | growth [4] | growth [5] | growth [6] | growth [7] | growth [8] | growth [9] | growth [10]
O=S(=O)(NCCNc1nccc(-c2c(-c3ccc(F)cc3)nc3sccn23)n1)c1ccc2ccccc2c1 | 54.6% | 81.2% | 98.3% | 91.3% | 68.3% | 68.2% | 104% | 71% | 82.9% | 76.4%
Nc1c(C(=O)Nc2cccc(Br)c2)sc2nc3c(cc12)C(O)CCC3 (stereo not given) | 7.52% (active) | 64.3% | 44.2% | -22% (active) | 46.2% | 33.9% | -21.2% (active) | 64.7% | 12.8% | 23.5%
O=C(CCCCCCC(=O)Nc1cccnc1)NO | 5.89% (active) | -23.1% (active) | 66.4% | 17.6% | 41.5% | 73.6% | 50% | 78.4% | 29.6% | 93.1%
CNc1ncc(-c2ccc(C(F)(F)F)cc2)c(NC2CCCCCC2)n1 | 76.2% | 61.3% | 92.8% | 80.6% | 99.7% | 79.4% | 93.5% | 73.2% | 93.9% | 81.5%
CN(C)Cc1cn(-c2ncc(-c3ccc(C(F)(F)F)cc3)c(NC3CCCCCC3)n2)nn1 | 38.2% | 73.5% | 89.5% | 93.6% | 88.5% | 94.3% | 99.3% | 82.8% | 84.5% | 94.1%
C#Cc1ccc(-n2c(/C=C/c3ccc(O)c(OC)c3)nc3ncccc3c2=O)cc1 | 80% | 95% | 98.5% | 100% | 95% | 104% | 97.2% | 87.8% | 101% | 90.5%
Nc1ncnc2[nH]c(=O)[nH]c12 | 46.5% | 104% | 91.4% | 22.1% | 89% | 85.1% | 87% | 103% | 94.6% | 96.3%
O=C(Nc1ccc(CO)cc1)c1ccccc1Nc1ccnc(C(F)(F)F)c1 | 93.7% | 92.5% | 96.9% | 120% | 99.3% | 111% | 101% | 102% | 99.8% | 103%
S=c1[nH]ccn1-c1c(Cl)cccc1Cl | 103% | 109% | 102% | 106% | 118% | 99.1% | 94.4% | -4.51% (active) | 98.1% | 100%
O=C1Nc2ccccc2C1=NC1CCCCC1 | 100% | 90.9% | 103% | 107% | 96% | 98.3% | 99.7% | 100% | 106% | 105%
Fc1ccc2nc(-c3nc(-c4ccccc4)n4ccccc34)[nH]c2c1 | 8.58% (active) | -57.7% (active) | -3.47% (active) | -25.7% (active) | -38.6% (active) | -28% (active) | 27.3% | -17.4% (active) | 27.7% | 20.4%
COc1ccc(-c2cc(-c3cccc(NS(C)(=O)=O)c3)nc(N)c2C#N)cc1 | 14.3% | 2.95% (active) | 30.4% | 16.3% | 29.9% | 0.458% (active) | 5.27% (active) | 79.1% | 6.36% (active) | 30.5%
CC(=O)c1nc2ccccc2n1CCN1CCN(C)CC1 | 15.3% | 17.6% | 42.9% | 48% | 48.1% | 153% | 35.3% | 49.8% | 20.5% | 98.9%
O=c1oc2cc(OS(=O)(=O)c3ccccc3)ccc2c2c1CCCCC2 | 37.4% | 66.7% | 68.4% | 64% | 76.8% | 59.8% | 48.3% | 50.8% | 70.2% | 42.2%
COc1ccc(-c2nc(-c3nc4ccc(Cl)cc4[nH]3)c3ccccn23)cc1 | 55.8% | -10.8% (active) | 11.8% | -54.8% (active) | -8.4% (active) | 6.74% (active) | -13.7% (active) | 49.4% | 62.3% | 62.8%
COc1cc2nc(Nc3cccc(NC(C)=O)c3)nc(N)c2cc1OC | 103% | 101% | 86.9% | 94.1% | 92.3% | 131% | 101% | 98.3% | 107% | 93.8%
O=C(Nc1ccc(Cl)c([N+](=O)[O-])c1)Nc1nc2ccccc2s1 | 74.9% | 67.6% | 86.2% | 113% | 106% | 71% | 83.6% | 91.8% | 88.7% | 92.3%
O=C1/C(=C/c2ccc(Cl)cc2)SC(=Nc2ccc(Cl)cc2)N1Cc1nc2ccccc2[nH]1 | 58.2% | 48.9% | 59.2% | 91.5% | 74.4% | 68.2% | 101% | 87.2% | 92.4% | 64.1%
CC1(C)CCC(=NNC(N)=S)CC1 | 94.6% | 107% | 116% | 115% | 103% | 88.2% | 98.1% | 102% | 113% | 98.8%
CC(=O)C1CCC2C3CC(F)C4=CC(=O)CCC4(C)C3C(O)CC12C (stereo not given) | 86.1% | 86.6% | 98.8% | 118% | 106% | 97.8% | 101% | 98.6% | 93.6% | 108%
COc1cccc(Cn2c(-c3nonc3N)nc3ccccc32)c1 | 9.47% (active) | 68.3% | 27.7% | -40.1% (active) | 42% | -26.9% (active) | -34.6% (active) | 49.2% | 20.4% | 24.1%
c1ccc(CP(Cc2ccccc2)c2ccccc2)cc1 | 83.4% | 82.3% | 98.3% | 113% | 110% | 82.4% | 110% | 95.5% | 95.4% | 95.1%
CN(C)c1ccc(N=C2C=CC(=O)c3ccccc32)cc1 | 69.8% | -11.2% (active) | 59.5% | 81.2% | 73.9% | 60.5% | 88.7% | 65.3% | -18.2% (active) | 53.5%
O=C(/C=C/c1cc2ccccc2[nH]c1=O)c1ccc2c(c1)OCO2 | 87.4% | 78% | 94% | 112% | 93.6% | 100% | 88.2% | 94.2% | 87.3% | 97.6%
CC(C)(C)c1ccc(N2CSC(=S)N(c3ccc(C(C)(C)C)cc3)C2)cc1 | 90.1% | 85.8% | 97.4% | 144% | 109% | 99.9% | 97.9% | -6.73% (active) | 95.9% | 94.7%
FC(F)(F)c1ccc(-c2cnc(-n3cc(COCCN4CCCCC4)nn3)nc2NC2CCCCCC2)cc1 | -48.4% (active) | -86.3% (active) | 11.1% | -3.46% (active) | 33.2% | -56.8% (active) | -66.8% (active) | -89.7% (active) | -87.6% (active) | 3.73% (active)
